Screen size: about 69,000 compounds; about 8,600 (12%) showed an effect of 50% or more. This excerpt belongs to a sample that is enriched for strong results.
These compounds were tested on Plasmodium berghei (assay: Screen against P. berghei liver stage (PbLuc), transformed with Luciferase, at 10uM). Conditions: tested at 10 uM.
Format: functional, HepG2

| Compound | INHIBITION [%] |
| --- | --- |
| Cc1nn(CC(C)C)c(N(C)C)c1CNCCCNS(C)(=O)=O | 42.1 |
| CC(C)n1cc(-c2c(C#N)c(N)nc3c2COCC3)cn1 | 34.5 |
| C/N=C1\c2cc3cc(OC)ccc3n2CCN1C | -6.09 |
| Cc1ccccc1CC(C)(C)NC(=O)CCOc1cccc(C(N)=O)c1 | 69.7 |
| O=C(COc1ccc2c(c1)CCC2)NCc1ccco1 | 33.2 |
| O=C1O[C@@H]2CN(c3cnccn3)C[C@@H]2N1CCCc1ccc(F)cc1 | 9.4 |
| CC(=O)Nc1ccc(Cl)c(C(=O)N(C)C(C)c2nccs2)c1 (stereo not given) | 61 |
| Cc1ccc(N2CCC3(CCN(C(=O)c4ccoc4)CC3)CC2)nn1 | -0.27 |
| O=C(Nc1cnc2n1CCCC2)C1CCCN1C1CCNCC1 (stereo not given) | 15.7 |
| N#Cc1ccc(CNC2CCN(CCc3ccncc3)CC2)cc1 | 51.1 |
| COc1cccc(CN2CCC(c3cc(O)nc(C)n3)C2)c1 (stereo not given) | 47.8 |
| CC(C)NC(=O)c1nc(Cn2c(C(F)F)nc3ccccc32)no1 | 62.4 |
| CN(Cc1ccco1)C(=O)NC(Cn1ccnc1)C(C)(C)C (stereo not given) | -27.8 |
| COCCOc1ccnc(-c2noc([C@@H]3CCCN3CC(C)(C)C)n2)c1 | 53.2 |
| CCN1CCC(CC(=O)N(C)C(C)c2cncs2)CC1 (stereo not given) | 0.825 |
| CCS(=O)(=O)c1ccc2c(c1)OCCO2 | 77.8 |
| CS(=O)(=O)N1CCC(Cc2cnc(Br)cn2)C1 (stereo not given) | -29.9 |
| O=C(c1cc2c(s1)CCC2)N1CCCC1c1noc(C2CC2)n1 (stereo not given) | -56.7 |
| c1cc(COC[C@]23COC[C@H]2CN(Cc2ccncc2)C3)ccn1 | 43.9 |
| CNc1cccc(C2CCCN(Cc3ncc[nH]3)C2)n1 (stereo not given) | 15.9 |
| O=C(C1CCOCC1)N1CCCC1c1cncc(CN2CCCC2)n1 (stereo not given) | 41.5 |
| CC(C)(N)C(=O)N1CCC(c2nccnc2Oc2cccc(F)c2)CC1 | 56 |
| CN(Cc1ccccc1)c1ccc(C(F)(F)F)cn1 | 38.6 |
| CN(C)S(=O)(=O)NCc1nn(CCN2CCCC2)c(=O)c2ccccc12 | 5.03 |
| N#Cc1ccc(N2CCC3(CCCN(c4ccccn4)C3)C2)nc1 (stereo not given) | 12.1 |
| CC(c1cccnc1)N(C)Cc1ccccn1 (stereo not given) | 70.4 |
| CN(C)C(=O)CC1CC2(CCNCC2)c2cc(F)ccc21 (stereo not given) | 59.1 |

| Compound | INHIBITION [%] |
| --- | --- |
| COCCN1CCn2c(CN(C)C(C)C)cnc2C1 | -8.28 |
| Cc1ccccc1OC1CCN(C(=O)c2c[nH]c(=O)[nH]c2=O)CC1 | 60.4 |
| CC(C)Nc1nc(C(=O)Nc2ccccn2)cs1 | -42.1 |
| Cc1[nH]ccc1C(=O)N(C)C1CC(=O)N(Cc2ccccc2)C1=O (stereo not given) | 54.4 |
| Cc1nn(C)c2cn(CC(=O)N3CCc4ccccc4C3)nc12 | 8.49 |
| COCCNc1ccc(CC2CCCNC2)cn1 (stereo not given) | 44.3 |
| CC(C)c1nnc2n1CC(CNC/C=C/c1ccccc1)CC2 (stereo not given) | 51.3 |
| O=c1[nH]nc2c(S(=O)(=O)N3CCCC3)cccn12 | 6.12 |
| CCN(C)c1nccc(N2CCN[C@H]3CS(=O)(=O)C[C@H]32)n1 | 40.9 |
| CC(C)c1cc2c(s1)NC(c1ccccc1)NC2=O (stereo not given) | 9.63 |
| O=c1cc(N2CCCCC2)cnn1C[C@H](O)CO | 2.7 |
| CNc1oc(COc2ccc3c(c2)OCO3)nc1C#N | 41.5 |
| Cc1nn(C)c(N(C)C)c1CNCC(O)COc1ccccc1 (stereo not given) | -56.9 |
| Cc1ccc(N2CCC(CCN3CCCC3=O)CC2)nn1 | 27.7 |
| CCn1cc(CN2CCC(c3ccncc3)CC2)cc1C#N | 13 |
| O=C(COCC(=O)N(c1ccccc1)c1ccccc1)N1CCOCC1 | 13.3 |
| CN1CCN(Cc2cccnc2)C(=O)C12CCN(C1CCOC1)CC2 (stereo not given) | 40.3 |
| CC1CCN(C(=O)CSc2nc3c(cnn3CCO)c(=O)[nH]2)CC1 | 38.6 |
| CN1CCCC(CCC(=O)NCCCn2ncc3ccccc32)C1 (stereo not given) | 17 |
| COCC(=O)N1CC[C@H]2C[C@H](C)O[C@@H]2C1 | 38.1 |
| CC(=O)N(C)CCc1nc(-c2cc(C(N)=O)co2)cs1 | -91.4 |
| CN(CC(=O)N1CCN(c2ccccn2)CC1)c1ccc(Cl)cn1 | -36.6 |
| CCc1nc(Cn2c(=O)n(C)c3ccccc32)no1 | 45.2 |
| O=S(=O)(c1cccs1)N1CCCn2nnc(CN3CCCCC3)c2C1 | 23.2 |
| FC(F)(F)c1cc(NCCCn2cccn2)nc(-c2cccnc2)n1 | 15.1 |
| CN1C(=O)CC(c2ccccc2)C12CCN(CC1CC1)CC2 (stereo not given) | -40.5 |
| Cc1noc(C)c1CS(=O)(=O)Cc1nc(C2CC2)no1 | 21.6 |

| Compound | INHIBITION [%] |
| --- | --- |
| CCc1ccc(C2CC(=O)Nc3c2c(=O)n(C)c2ncnn32)cc1 (stereo not given) | 0.207 |
| CN(Cc1ccco1)Cc1cnc2n1CCN(c1ncccn1)CC2 | 2.4 |
| CN(C)C(=O)CN1CCC2(CCCN(Cc3cccs3)C2)C1=O (stereo not given) | 8.6 |
| CC(NC(=O)NCc1ccccc1Cl)c1ccccn1 (stereo not given) | -49.5 |
| CCOc1ccc(CCCC(=O)N2CC[C@H](NC(C)=O)C2)cc1C | 16 |
| Cc1cccc(C2(C(=O)NCC3CCN(CC(F)(F)F)C3)CCC2)c1 (stereo not given) | 5.03 |
| Cc1ncsc1C(=O)NC1CCN(Cc2ccc(C(F)(F)F)cc2)CC1 | 62.6 |
| CN(CC(C)(C)C)c1ccc(C(=O)NCCCc2ccccn2)cn1 | -20.6 |
| O=S(=O)(c1ccccc1F)N1CCC(Oc2cccnn2)CC1 | 43.3 |
| CN(CCNC(=O)Nc1nccs1)Cc1ccc(F)cc1 | 2.7 |
| Cc1noc(C(C)N2CCN(Cc3cccc(C#N)c3)CC2)n1 (stereo not given) | 21.5 |
| COCCCNC(=O)c1c(C)noc1C(C)C | -33.7 |
| O=C(CC1CC2(CCNCC2)c2ccccc21)NCC1CC1 (stereo not given) | 57.5 |
| Cc1ncsc1CN1C[C@@H]2COC[C@]2(CNC(=O)c2ccccc2)C1 | -49.6 |
| CCOc1ccc(C(=O)N(Cc2cnn(C)c2)C(C)C)cc1OCC | 27.8 |
| Cn1cc(CN2CCC(F)(F)C3(CCN(c4ncc(F)cn4)C3)C2)cn1 (stereo not given) | 12.5 |
| COc1cc(CCC(=O)N2CCC(c3cc4ncccc4[nH]3)CC2)on1 | -26.4 |
| COC(=O)[C@H](C)NC(=O)COc1nn(C)c2nc(C)cc(C)c12 | -10.2 |
| COCc1n[nH]c2c1CN(Cc1cccs1)C2 | 64.5 |
| CSCC(=O)N1CCCC(n2ccnc2C(C)C)C1 (stereo not given) | 45.4 |
| CCOCC1CN(Cc2cnn(C)c2)Cc2cnn(C)c21 (stereo not given) | 35.7 |
| CCS(=O)(=O)NC[C@]12COC[C@H]1CN(Cc1ccncc1)C2 | 53.9 |
| CC(NC(=O)NC1CCN(Cc2ccncc2)CC1)c1ccc(F)cc1 (stereo not given) | 75.7 |
| CCc1n[nH]c(C2CN(C(=O)c3ccc4c(c3)CCCC4)CCO2)n1 (stereo not given) | -43.6 |
| CCN1CCN(c2ccc(NC(=O)CC(C)C)c(C)c2)CC1 | 35.7 |
| COCCN1CC(=O)N2CC[C@@H](O)C[C@H]2C1=O | 10.615 |
| CC1=CC(C)(C)N(CN2C(=O)c3ccccc3C2=O)c2ccccc21 | 44.6 |

| Compound | INHIBITION [%] |
| --- | --- |
| CCC[C@@H]1CN(Cc2ccc(C(F)(F)F)nc2)C[C@H]1C(=O)O | 37.2 |
| NC(=O)CC1c2cccnc2C(=O)N1Cc1ccccc1 (stereo not given) | -16.4 |
| Cc1nc(CN2CCO[C@@H]3CN(Cc4ccsc4)C[C@@H]3C2)cs1 | 22.5 |
| Cc1[nH]nc(CCC(=O)NCC2CCN(C3CCCCC3)C2)c1C (stereo not given) | -57.5 |
| O=C(NCc1ccco1)[C@H]1C[C@@H]2CCN(c3ccncn3)C[C@@H]2O1 | 21.7 |
| Cc1ccsc1CN(Cc1ccccn1)CC(O)CO (stereo not given) | 19.7 |
| CN(Cc1cccnc1)CC1CC12CCN(c1nncs1)CC2 (stereo not given) | 16.9 |
| O=C(c1cc(Cl)c[nH]c1=O)N1C[C@H]2CC[C@@H](C1)N(Cc1ccccc1)C2 | -28.7 |
| CCCC(C)CS(=O)(=O)NCc1cccnc1N(C)C (stereo not given) | -33.9 |
| CCCc1noc(CCCC(=O)N2CCCC2c2cnn(C)c2)n1 (stereo not given) | 64.7 |
| c1cnc(N2CCC(c3csc(Nc4cnccn4)n3)CC2)nc1 | 76.7 |
| CN(C)C1CCCN(C(=O)NCc2ccccc2-n2cccn2)C1 (stereo not given) | 21.5 |
| CCn1ncc(S(=O)(=O)N2CCCC3(CC=CNC3=O)C2)c1C (stereo not given) | 46.2 |
| Cc1ccc(C(=O)N2CCCC2c2nnc3n2CCCCC3)o1 (stereo not given) | 8.47 |
| Cc1cnc(N2CCC3(C2)C(=O)N(C)CCN3Cc2cccnc2)nc1 (stereo not given) | -50.6 |
| CNc1ncc(C(=O)N2CCCC(CO)(CCCOC)C2)cn1 (stereo not given) | 31.3 |
| CN(C)c1ccc2c(c1)CN(C(=O)c1c[nH]cn1)C2c1cnco1 (stereo not given) | 76.3 |
| O=C(CC1[C@H]2CN(C(=O)Cc3ccccn3)C[C@@H]12)Nc1cccnc1 (stereo not given in full) | 39.4 |
| CCc1cc(C(=O)N2CCCC(c3[nH]ncc3S(C)(=O)=O)C2)no1 (stereo not given) | 24.8 |
| Cc1nc(C)n(CC2CN(Cc3cccc(OC(C)C)c3)CCO2)n1 (stereo not given) | 45.7 |
| Cn1nc(CN2CCCC2)c2c1CN(C(=O)Nc1cccc(F)c1)CC2 | 20.1 |
| CN(C)C(=O)N1CCCC(C(=O)N(C)CCCc2cnn(C)c2)C1 (stereo not given) | 47.7 |
| CC(C)Oc1ccccc1C1CC(=O)Nc2nc(N3CCOCC3)sc21 (stereo not given) | -41.2 |
| Cc1ccc(C(N)=O)c(N2Cc3cnc(C(C)(C)C)nc3C2)n1 | 17.1 |

From ChEMBL document CHEMBL4513216, “Probing the Open Global Health Chemical Diversity Library for Multistage-Active Starting Points for Next-Generation Antimalarials” (ACS Infect Dis, 2020)
